Bioassay records: PubChem, National Center for Advancing Translational Sciences (NCATS)
Compounds with a hit are over-represented: about 10% of the library has one in this group of screens.
NS1 inh – blocks influenza NS1 protein function; Potency, µM (highest dose often 46.1 µM), for the others: at the highest dose activity, positive = more growth; 270,000 tested, 0.4% active; calls by dose curve; note: actives are rising curves; nearly all actives have a fitted effect of over 50% in size
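Recovery from NS1-induced slow growth read by OD600 in budding yeast switched to galactose assay medium (pH 6.0, -URA) at 1:100 dilution. Compound 23 nl per well; the matching strain lacking NS1 serves as control.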
Pf growth 48h – inhibits P. falciparum growth in the first generation, 48 h. P. falciparum luciferase growth in erythrocytes, 48 h. Potency, µM (highest dose often 28.7 µM), without a hit: at the highest dose activity change, negative = inhibition, actives largely listed as inhibitors. 310,000 tested, 5.9% active; note: % is set by controls: 0 for no effect and ±100 for the full control effect
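Compounds are pin-transferred into medium, infected erythrocytes (2% hematocrit, 0.1% parasitemia final) are added, and plates sit one parasite generation at 37 C in 5% CO2. Detection reagent is then added and luminescence measured.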
SARS PLpro yeast – SARS-CoV PLP inhibition in yeast. Potency, µM (titrated, usually from 32.9 µM), for the others: top-dose activity, positive = growth rescue, actives largely listed as activators. S. cerevisiae expressing SARS-CoV PLpro, growth rescue. 330,000 tested, 0.19% active; calls by dose curve; note: 0% is about no effect; nearly all actives have a fitted effect of over 55% in size
Pf growth 96h – P. falciparum growth inhibition at 96 hour, primary screen for plastid delayed-death inhibitors; P. falciparum luciferase reporter growth, 96 h; 320,000 tested, 6.9% active; Potency, µM (series often up to 28.7 µM), inactives show at the highest dose activity change, negative = inhibition, most hits filed as inhibitors; note: % is set by controls: 0 for no effect and ±100 for the full control effect
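P. falciparum expressing integrated firefly luciferase grown in erythrocytes (2% hematocrit, 0.05% parasitemia final) with compounds for 96 hours at 37 C, 5% CO2. Growth inhibition read as loss of luminescence after adding luciferase detection reagent.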
* = called active by the depositor; ? = inconclusive; . = no result given; [ ] = another dose, or the depositor's remark. Unless noted, calls come from the whole dose curve; as a rule, active = well fitted inhibition curve with a large enough effect; inconclusive = small, poorly fitted or top-dose-only effect, or another doubt; inactive = no such curve, though single readings can be large or run the other way. Potency is the fitted concentration of half-maximal effect.

SMILES	NS1 inh	Pf growth 48h	SARS PLpro yeast	Pf growth 96h
CCc1nnc(NC(=O)c2ccc(Br)o2)s1	-8.4%	20.6%	3.1%	5.86µM*
CCCOc1ccc(C(C)=O)cc1CSc1nc(O)cc(=O)[nH]1	?	.	10.6%	0.928µM*
Nc1nc(COC(=O)CCC(=O)c2ccccc2)nc(Nc2ccccc2)n1	.	-6.3%	-2.1%	?
COC(=O)CN1C(=O)C(C)(C)Oc2ccc(C(=O)NC3CCCC3)cc21	21.1%	-5.3%	-0.5%	6.5%
COc1cccc(-c2nn(C)c3sc(C(=O)NCc4ccco4)cc23)c1	-7.0%	7.38µM*	-8.1%	3.8%
Cc1ncn(-c2ccc(C(=O)Oc3ccccc3)cn2)n1	.	63.0%	2.5%	?
S=C(Nc1ccc(Cl)cc1)c1sc(N2CCCCC2)nc1N1CCOCC1	11.9%	5.9%	-14.1%	3.1%
O=C(COc1cc2oc(=O)cc(-c3ccccc3)c2cc1Cl)NCCN1CCOCC1	-1.8%	3.2%	-2.5%	-8.9%
COc1cc(C(=O)OCc2ccc(C)cc2)cc(NC(=O)c2cccs2)c1OC	8.2%	8.28µM*	8.9%	10.4µM*
O=C(c1ccc2oc(CCCc3ccccc3)nc2c1)N1CCCC1	-34.4%	24.1%	1.9%	21.6%
Cc1ccc(S(=O)(=O)N2CCc3ccccc3C2)cc1C	0.8%	16.2%	-2.2%	9.2%
Cc1ccc(S(=O)(=O)N2CCOCC2)cc1NC(=O)CSc1nnnn1C1CCCC1	.	6.2%	-1.1%	-21.5%
CN(CC(=O)Nc1cccc(F)c1)C(=O)c1ccccc1OCC(=O)Nc1cccc(C(F)(F)F)c1	.	?	-2.8%	?
O=C(CN1CC(c2ccccc2)CC1=O)NCc1ccc(F)cc1 (stereo not drawn)	-3.7%	20.6%	-17.9%	4.15µM*
COc1nc(N)nc(N)c1NS(=O)(=O)c1ccc(C)cc1	-3.9%	0.6%	-4.4%	14.5%
CCc1ccc2c(c1)C(c1ccc([N+](=O)[O-])cc1)=NNC(c1ccc(Br)cc1)=N2	7.9%	9.28µM*	-6.7%	-23.7%
CC1CC1C(=O)N(C)CC(=O)Nc1ccccc1Br (stereo not drawn)	.	.	-1.1%	.
COC(=O)C1=C(c2cccc(OCc3ccccc3)c2)C[C@@H]2CC[C@H]1N2C(=O)NCCCc1ccccc1	.	9.28µM*	2.7%	?
COc1ccc(-c2[nH]ncc2CN2CCSCC2)c(OC)c1	4.2%	-0.9%	-0.5%	11.7µM*
Cc1ccc(NC(=S)N(CCCN2CCOCC2)Cc2ccco2)cc1	1.6%	1.8%	1.7%	11.7µM*
CC(C)NC(=O)NC(=O)COC(=O)c1cc(S(=O)(=O)N2CCCCC2)ccc1N1CCOCC1	5.3%	8.28µM*	10.6%	?
O=C(Nc1ccc2c(c1)C(=O)NC2=O)c1cccc(C(F)(F)F)c1	-5.3%	61.8%	-1.9%	47.4%
CC(=O)NCCc1nc2cc(NC(=O)c3ccc([N+](=O)[O-])cc3)ccc2n1C	-3.1%	147.9%	0.2%	205.4%
C=CCN(c1ccccc1OC)S(=O)(=O)c1cccc(C(=O)Nc2nnc(C3CC3)s2)c1	.	10.4µM*	2.4%	9.28µM*
CNC(=S)N(CCCN(C)C)Cc1cc2cc3c(cc2[nH]c1=O)OCCO3	-2.9%	-28.7%	-7.5%	?
SMILES	NS1 inh	Pf growth 48h	SARS PLpro yeast	Pf growth 96h
CC[N+](CC)(CC)CCC(O)(c1ccccc1)C1CCCCC1 (stereo not drawn)	.	6.57µM*	7.4%	10.4µM*
Cc1cc(N2CCN(c3ccc([N+](=O)[O-])c4cccnc34)CC2)c2ccccc2n1	13.4%	-17.9%	5.2%	7.38µM*
O=c1c2nnn(-c3ccccc3)c2ncn1C/C=C/c1ccccc1	0.7%	-1.5%	3.4%	21.6%
CCOC(=O)CSc1ccc(C(=O)NCCCN2CCOCC2)cc1[N+](=O)[O-]	5.7%	13.1%	0.1%	?
O=C(CSc1nnc(-c2ccccn2)n1Cc1ccco1)c1ccc(-c2ccccc2)cc1	6.6%	-8.0%	2.5%	1.3%[5.75 µM]
Cc1ccccc1C(=O)Nc1ccc(N2CCN(C(=O)c3ccco3)CC2)cc1	4.5%	-7.9%	1.2%	?
C[C@@H]1CC[C@H]2[C@H](C)C3[C@H](C[C@H]4[C@@H]5CC=C6C[C@@H](O)CC[C@@]6(C)[C@@H]5C[C@@H](O)[C@]34C)N2C1 (stereo partly drawn)	-5.5%	.	.	.
CCOC(=O)C1CCCN(C/C(O)=C(\C#N)c2nc(-c3ccccc3)cs2)C1 (stereo not drawn)	0.1%	28.3%	2.3%	13.1µM*
Cc1cc(=O)oc2cc(OC(=O)C3CCN(C(=O)c4ccc(F)cc4)CC3)ccc12	.	-8.3%	-17.2%	-2.3%
Cc1cc2c(c(=O)n1Cc1ccccc1)C1O[C@](c3ccsc3)(Cc3ccccc31)O2	-34.6%	1.2µM*	-4.6%[6.58 µM]	?
CCCCC1CCC(C(=O)N(C)CC(=O)Nc2cccc(F)c2)CC1 (stereo not drawn)	-10.6%	?	7.3%	?
COc1ccc(C(=O)NNC(=O)CSc2nnc(C)n2CC2CCCO2)cc1 (stereo not drawn)	-0.4%	-13.3%	0.5%	10.6%
CC1CCC2(CC1)NC(=O)N(CC(=O)Nc1ccc(F)cc1)C2=O (stereo not drawn)	.	10.1%	0.5%	3.6%
O=C(Nc1ccc(-c2cn3ccsc3n2)cc1)C1CC1	-50.0%	-3.0%	-12.9%	9.28µM*
CCc1nnc(NC(=O)CN2CCN(Cc3ccc(C)cc3)CC2)s1	7.8%	-12.3%	3.7%	9.28µM*
C/C=C(\C)C(=O)N[C@@H](c1ccccc1)[C@@H](O)C(=O)O[C@H]1C[C@@]2(O)[C@@H](OC(=O)c3ccccc3)C3[C@](C)(C(=O)[C@H](OC(C)=O)C(=C1C)C2(C)C)[C@H](O)C[C@H]1OC[C@@]31OC(C)=O (stereo partly drawn)	2.9%	?	-6.9%	?
CC/C=C/CC(=O)N[C@@H](c1ccccc1)[C@@H](O)C(=O)O[C@H]1C[C@@]2(O)[C@@H](OC(=O)c3ccccc3)C3[C@](C)(C(=O)[C@H](OC(C)=O)C(=C1C)C2(C)C)[C@@H](O)C[C@H]1OC[C@@]31OC(C)=O (stereo partly drawn)	-17.5%	0.465µM*	0.5%	0.329µM*
CC(=O)O[C@H]1C(=O)[C@@]2(C)[C@H]([C@H](OC(=O)c3ccccc3)[C@]3(O)C[C@H](OC(=O)[C@H](O)[C@@H](NC(=O)c4ccccc4)c4ccccc4)C(C)=C1C3(C)C)[C@]1(OC(C)=O)CO[C@@H]1C[C@@H]2O	.	0.0738µM*	3.6%	0.0586µM*
NNC(=O)c1cc2c(s1)-c1cc(Cl)ccc1SC2	?	9.28µM*	-0.9%	-3.8%
COc1ccc(/C=C/C(=O)NC(=S)NNC(=O)c2cnccn2)cc1	4.0%	2.08µM*	?	?
CCSCCCC(=O)O	1.4%	.	.	.
COc1ccc(C(=O)N/C(=C\c2ccco2)C(=O)NCc2cccnc2)cc1	25.0%	33.2%	-4.9%	1.17µM*
CC1(C)Cc2c(sc(NC(=O)C(=O)N3CCCC3)c2C#N)CO1	7.0%	26.3%	-20.0%	36.4%
O=C(Nc1nc(-c2cccnc2)cs1)c1ccc([N+](=O)[O-])cc1	1.5%	4.65µM*	0.3%	11.7µM*
COc1ccccc1CN(Cc1cccnc1)S(=O)(=O)c1ccc(-n2cnnn2)c(OC)c1	-12.3%	?	19.4%	8.28µM*
Cc1ccccc1N(CC(=O)NCCc1ccccc1)C(=O)c1csnn1	-2.2%	28.2%	-1.2%	19.6%
O=c1c2c(-c3cccs3)csc2ncn1-c1ccccc1	6.2%[9.22 µM]	-14.8%	8.4%	11.7µM*
